SW480 rereplic: inducers of DNA re-replication in SW480 colon cancer cells. SW480 DNA re-replication, Hoechst DNA content imaging, 48 h. Potency, µM (series often up to 46.1 µM), most hits filed as activators. 340,000 compounds, 1.8% hits. AID 624297; also: nearly all actives have a fitted effect of over 55% in size
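Quantitative HTS format with DMSO vehicle controls; 48 hr drug incubation at 37 C, then 40 min Hoechst staining and scanning imager measurement at 405 nm excitation.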
KB-3-1 cytotox: kills parental KB-3-1 adenocarcinoma cells; KB-3-1 viability, CellTiter-Glo ATP luminescence, 72 h; Potency, µM (highest dose often 46.1 µM), most hits filed as cytotoxic; 400,000 compounds, 1.4% hits; also: nearly all actives have a fitted effect of over 60% in size
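Screening of KB-3-1 cells (DMEM, 10% FBS, phenol-red free) ran from lowest to highest compound concentration; after 72 h at 37 °C viability was read luminescently and curves fitted.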
IL-1B inflam inh: inhibitors of inflammasome signaling (IL-1 beta secretion). THP-1 LPS/ATP IL-1B secretion, AlphaLISA, 16 h; hits give low values. AID 743279. activity change, % at 57.5 µM. 360,000 compounds, 4.7% hits; in the data active = activity change below about -50%; inconclusive = mostly about -30% to -49%
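THP-1 cells pretreated 1 hr with compounds (up to 57.5 uM final), then stimulated with LPS (250 ng/mL final) plus ATP (1.25 mM final); secreted IL-1B measured by AlphaLISA after 16 hr, decreased signal indicating inhibition.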
KB-V1 MDR tox: KB-V1 MDR subline cytotoxicity; AID 1347076; 400,000 compounds, 3.4% hits; KB-V1 MDR cells viability, CellTiter-Glo, 72 h; Potency, µM (highest dose often 46.1 µM), most hits filed as cytotoxic; also: nearly all actives have a fitted effect of over 60% in size
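Luminescent ATP read-out (CellTiter-Glo, 10 min) measures survival of drug-selected KB-V1 MDR cells after 72 h, 37 degrees C compound exposure. Medium: phenol-red-free DMEM, 10% FBS. Values from fitted concentration-response curves.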
MCF10A rerep: induces DNA re-replication in MCF 10a normal breast cells; 350,000 compounds, 2.9% hits; Potency, µM (doses to about 46.1 µM), most hits filed as activators; MCF 10A DNA re-replication, Hoechst nuclear intensity, 48 h; also: nearly all actives have a fitted effect of over 50% in size
Hits are given with their value; . = inactive; ? = inconclusive; / = not tested or not shown; ! = not confirmed by another sample; [ ] = remark or other dose. Hits are enriched below; roughly 9.9% of the tested compounds scored in any of these assays. Unless noted, calls follow the shape of the dose curve; as a rule, active = well fitted curve in the direction sought with a large enough effect; inconclusive = small, poorly fitted or top-dose-only effect, or another doubt; inactive = no such curve, though single readings can be large; an effect the other way counts as inactive or inconclusive.

SMILES	SW480 rereplic	KB-3-1 cytotox	IL-1B inflam inh	KB-V1 MDR tox	MCF10A rerep
Clc1ccc(-n2cc(-c3ccc(Br)cc3)[n+]3c2CCCCC3)cc1	?	?	.	.	.
COC(=O)c1ccccc1-n1cccc1C(=O)NP(=O)(N1CCOCC1)N1CCOCC1	.	?	.	.	.
COc1ccc(NC(=O)/C(C#N)=C\c2cc(C)n(-c3ccc4c(c3)OCO4)c2C)cc1	10µM	?	.	2.1µM	5.2µM
Cc1ccc(S(=O)(=O)NC(=O)C2(C)CCN2C(=O)C2CC2)cc1 (stereo unspecified)	/	.	.	.	/
COc1cc(/C=C/c2c([N+](=O)[O-])c(=O)n(C)c(=O)n2C)cc(OC)c1OC	.	.	.	.	.
COc1ccc(C2=NOC(C(=O)NCc3cccs3)C2)cc1 (stereo unspecified)	.	6.51µM	.	2.91µM	9.2µM
COc1ccc(C2=CCN3CCCCC3C2)c(-c2ccc(OC)c(OC)c2)c1 (stereo unspecified)	.	?	.	?	8.2µM
Cc1cccc(-n2c(C)cc(C(=O)C(=O)Nc3ccccc3F)c2C)c1C	/	.	/	.	/
COC(=O)Cn1cnc2c(Cl)nc(F)nc21	?	.	-90	.	.
O=C(N/N=C/c1ccc(N2CCOCC2)cc1)c1ccccc1OCCOc1ccccc1	?	.	-65	?	?
C=CCNc1nc(-c2ccccc2)c(C(=O)OCC)cc1C#N	?	10µM	.	?	15µM
COc1ccc(-c2nc(CN3CCN(c4cc(C)nc(C)c4)CC3)c(C)o2)c2ccccc12	?	?	-105.3	.	16.4µM
CC(OC(=O)/C=C/c1ccccc1)C(=O)N1CCc2ccccc21 (stereo unspecified)	.	.	.	.	.
CN(C1CCCCC1)S(=O)(=O)c1ccc(C(=O)N2CCN(c3nc4ccccc4s3)CC2)cc1	.	.	.	2.6µM	.
COc1ccc(/C=C/c2ccc3ccccc3[n+]2C)c(OC)c1OC	/	?	/	.	/
Cc1ccc(S(=O)(=O)C(C#N)c2nc3ccccc3nc2N2CCN(C)CC2)cc1 (stereo unspecified)	.	?	.	.	?
COCC(C)OC(=O)C(C#N)c1nc2ccccc2nc1N1CCN(Cc2ccccc2)CC1 (stereo unspecified)	.	.	-56	?	.
COCC(C)n1c(-c2ccc3c(c2)NC(=O)CO3)csc1=Nc1ccc(OC(F)F)cc1 (stereo unspecified)	?	9.2µM!	.	?	3.3µM
COc1ccc(NC(=O)C(=O)NCCC2CCCCN2S(=O)(=O)c2cccs2)cc1 (stereo unspecified)	4.5µM	2.6µM	.	1.8µM	2.1µM
CCC(CC)c1nnc(NC(=O)c2cccc(S(=O)(=O)N3CCc4ccccc43)c2)s1	?	.	.	14.6µM	4.61µM
COC(=O)c1c(NC(=O)c2cccc(S(=O)(=O)N3CCN(C)CC3)c2)sc(C)c1C	?	.	-77	.	21µM
CCOC(=O)/C=c1\s/c(=C\c2ccc3cc(OC)ccc3c2)c(=O)n1CC(=O)NCC1CCCO1 (stereo unspecified)	.	21µM	.	18µM	12µM
O=C(c1cccc(C(F)(F)F)c1)C1CCCN(Cc2cccn2-c2ccccn2)C1 (stereo unspecified)	.	.	-91	?	.
CCCC(=O)N1CCN(c2nnc(-c3ccccc3)c3ccccc23)CC1	.	.	-51.3	.	.
Cc1ccc2c(c1)c1c(n2CC(O)CNC2CCCCC2)CCCC1 (stereo unspecified)	.	?	-112	?	?
SMILES	SW480 rereplic	KB-3-1 cytotox	IL-1B inflam inh	KB-V1 MDR tox	MCF10A rerep
NC(=O)c1c(NC(=O)c2ccco2)sc2c1CCCC2	/	.	/	.	/
c1cc2c3c(c1)CCCN3CCC2	/	.	/	.	/
COc1cccc(NC(=O)CN(C)C(=O)CCCc2nc3ccccc3s2)c1	.	.	.	?	.
CCOc1ccc(C(=O)NCC(c2ccc3c(c2)OCO3)N2CCN(c3ccccc3F)CC2)cc1 (stereo unspecified)	/	.	/	.	/
O=C(NCc1ccccc1F)C1CCN(c2nnc(-n3cccc3)s2)CC1	/	.	/	.	/
c1ccc(C2=Nn3c(nnc3-c3ccccn3)SC2)cc1	.	.	?	.	.
CC1=Nc2ccc(C)cc2/C1=C/c1c(N)n2oc(C)cc2nc1=O	.	?	.	?	18µM
CCN(CC)C(=O)COc1c(-c2ccco2)oc2ccccc2c1=O	.	.	.	.	?
CCOC(=O)COc1cc(N2C(=O)CSCC2=O)c(Cl)cc1Cl	.	.	-98.8	.	.
COCCn1c(N)c(C(=O)Nc2sc3c(c2C(=O)OC)CCCC3)c2nc3ccccc3nc21	.	.	.	.	.
O=C(NC1CCN(Cc2nnnn2CCc2ccccc2)CC1)c1ccccc1F	.	.	.	16µM	.
O=C(C1CCN(S(=O)(=O)c2ccccc2)CC1)N1CCN(c2ccccc2)CC1	?	.	.	.	?
C=CCNC(=O)C1CC1(c1ccccc1)c1ccccc1 (stereo unspecified)	.	.	.	18.4µM	.
CCOc1ccc(N(C(=O)c2cnccn2)C(C(=O)NC2CCCCC2)c2ccc(O)cc2)cc1 (stereo unspecified)	.	.	.	.	.
COc1cc2c(C(=O)N3CCN(c4cccc(Cl)c4)CC3)cn(CC(C)C)c(=O)c2cc1OC	.	?	.	.	.
COc1ccc(OC)c(NC(=O)CSc2ncnc3c2cnn3-c2ccccc2Cl)c1	.	?	-79	?	?
C[C@H]1[C@H](c2ccccc2)C[C@@H](C(=O)O)C1(C)C	.	.	.	?	.
CCc1nc2ccc(C(=O)Nc3cccc(OCC(=O)N(C)C)c3)cn2c1N(C)C(=O)c1ccncc1	/	.	.	.	/
Cc1cc(F)ccc1S(=O)(=O)N1CCCOC1CNC(=O)C(=O)NC1CCCCC1 (stereo unspecified)	.	.	.	.	.
CCOC(=O)c1[nH]c2ccc(Br)cc2c1NC(=O)CCN1CCC(C(=O)OCC)CC1	?	?	-64.2	?	25.9µM
O=C(NCCOc1ccccc1F)c1ccc2c(=O)n3c(nc2c1)CCC3	.	.	.	.	.
CC(C)(CO)NCC(=O)Nc1cc(C(F)(F)F)cc(NC(=O)CNC(C)(C)CO)c1Cl	.	.	.	.	.
Cc1cc(C)c2c(CCl)cc(=O)oc2c1	3.7µM	?	/	?	5.2µM
Cc1ccc(NC(=O)C2CCCN(c3ncccn3)C2)cc1F (stereo unspecified)	.	.	.	16µM	.
O=C1CCC[C@@H]2Cc3nc4ccc(O)cc4cc3[C@@H]3CCN1[C@H]23	.	.	.	.	.

Assay outcomes from PubChem.
